Source: PubChem BioAssay (several laboratories)
Only some compounds are listed: those with a hit (about 4.2% of all), similar ones and a draw of the others.
NALP1 yeast inh: NALP1 inflammasome inhibitors in reconstituted yeast, colorimetric, S. cerevisiae, triplicate retest; S. cerevisiae NALP1/ASC/caspase-1 growth, X-gal OD620, 72 h; inhibition, % at 10 µM; 280,000 compounds, 0.61% hits; AID 2071, 2009; in the data active = inhibition mostly above about 24%, no sharp cut-off; inactive = mostly below about 32%
TIM10 inh: growth inhibitors of isogenic TIM10 control yeast, primary screen, counter-screen for tim10-1 yeast inhibitor project, luminescence, uHTS; S. cerevisiae TIM10 strain growth, BacTiter-Glo luminescence, 24 h; inhibition, % at 10 µM; 330,000 compounds, 1.4% hits; AID 463195, 2010;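 active = inhibition of 40% or more at the single tested concentration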;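 note: wild-type TIM10 isogenic control strain grown at permissive 25 °C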
tim10-1 inh: growth inhibitors of tim10-1 mutant yeast, primary screen, luminescence, uHTS. S. cerevisiae tim10-1 ts strain growth, BacTiter-Glo, 24 h. inhibition, % at 20 µM. 330,000 compounds, 2.2% hits;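 active = inhibition of at least 40%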;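 note: mutant grown at 25 °C; 0% = DMSO wells with yeast and 100% = wells holding no yeast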
tim23-1 inh: growth inhibitors of tim23-1 mutant yeast, primary screen, luminescence, uHTS. 330,000 compounds, 1.3% hits. S. cerevisiae tim23-1 growth, BacTiter-Glo luminescence, 24 h. AID 463212, 2010. inhibition, % at 20 µM;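 active = growth inhibition of the mutant yeast at or above 50%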;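 note: temperature-sensitive mutant grown at 25 °C; plate controls were DMSO-treated mutant yeast for no effect and medium wells lacking yeast for full effect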
PfHsp90 yeast 2: growth inhibition of PfHsp90-expressing yeast, primary screen, antimalarial PfHsp90 inhibitor project, S. cerevisiae, BacTiter-Glo luminescence, single point, set 2; BacTiter-Glo ATP, 48 h; yeast lacking PDR1 and PDR3 efflux regulators; inhibition, % at 9.4 µM; 310,000 compounds, 0.32% hits; AID 504621, 2011;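 active = every replicate shows inhibition above about 80%, whatever the replicate mean, limit read from the data; inconclusive = mean inhibition reaches the set limit but some replicate falls short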;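 note: 0% = DMSO neutral controls and 100% = 20 µM radicicol positive controls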
NALP3 yeast inh: NALP3 inflammasome inhibitors in reconstituted yeast, primary screen, luminescence, uHTS. Yeast reconstituted NLRP3/ASC/caspase-1, beta-gal luminescence, 24 h. inhibition, % at 10 µM. 330,000 compounds, 0.39% hits. AID 2825, 2010;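 active = inhibition of 50% or more; inactive = inhibition below 50%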;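 note: plate controls were induced DMSO wells for no effect and uninduced yeast grown without galactose for full effect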
Active calls of the source: *.

Cc1cc(NC(=O)CN2C(=O)NC3(CCCCCC3)C2=O)ccc1Br was read as TIM10 inh 0, tim10-1 inh -9, tim23-1 inh 11, PfHsp90 yeast 2 1 and NALP3 yeast inh 9.
`O=C(CC12CC3CC(CC(C3)C1)C2)N1CCCC1` gave NALP1 yeast inh 37*, TIM10 inh 21, tim10-1 inh 26, tim23-1 inh 25, PfHsp90 yeast 2 5 and NALP3 yeast inh 21.
Screening O=[N+]([O-])c1ccc(N=Nc2c(Cl)cc(O)cc2Cl)cc1 returned NALP1 yeast inh 99* and PfHsp90 yeast 2 131*.
CCN1CCN(c2ncnc3c2sc(=S)n3-c2ccccc2)CC1 was read as NALP1 yeast inh 44*, TIM10 inh -44, tim10-1 inh 8, tim23-1 inh -2, PfHsp90 yeast 2 -1 and NALP3 yeast inh 21.
For C[C@]12c3[nH]c4ccccc4c3CCN1C(=O)C(CC(=O)NCCCn1ccnc1)C[C@@H]2C(=O)N1CCCCC1 (stereo not given in full) the results were TIM10 inh 5, tim10-1 inh 11, tim23-1 inh -2, PfHsp90 yeast 2 -9 and NALP3 yeast inh -1.
For COc1cc(-c2nnc3sc(C4CCCCC4)nn23)cc(OC)c1OC the results were TIM10 inh 26, tim10-1 inh 28, tim23-1 inh 13, PfHsp90 yeast 2 -20 and NALP3 yeast inh -12.
`Cc1cccc(C(=O)Oc2c(Br)cc(Br)cc2/C=N/NC(=O)c2ccncc2)c1` gave NALP1 yeast inh 28*, TIM10 inh -4, tim10-1 inh -7, tim23-1 inh 1, PfHsp90 yeast 2 -87 and NALP3 yeast inh 5.
O=C(CN1C(=O)NC2(CCCCCC2)C1=O)Nc1ccc(Br)cc1Br was read as TIM10 inh -4, tim10-1 inh -4, tim23-1 inh 15, PfHsp90 yeast 2 -15 and NALP3 yeast inh 11.
Screening COc1ccc(-n2c(C)c([N+](=O)[O-])c3ccc(O)c(CN(C)C)c32)cc1 returned NALP1 yeast inh 24*, TIM10 inh 8, tim10-1 inh 20, tim23-1 inh 18, PfHsp90 yeast 2 -6 and NALP3 yeast inh 20.
`Cc1cc(C)c(Cc2c(C)nc3c(C(=O)NCc4ccco4)cnn3c2C)c(C)c1` gave NALP1 yeast inh 42*, TIM10 inh 34, tim10-1 inh 38, tim23-1 inh 36, PfHsp90 yeast 2 -36 and NALP3 yeast inh 23.
Screening Nc1nc(-c2ccc3c(c2)CCCC3)c(CC(=O)O)s1 returned NALP1 yeast inh 37*, TIM10 inh 0, tim10-1 inh 33, tim23-1 inh 26, PfHsp90 yeast 2 -11 and NALP3 yeast inh 8.
Screening O=C(c1ccc(Oc2ccc([N+](=O)[O-])cc2)cc1)N1CCCCCC1 returned TIM10 inh 5, tim10-1 inh 29, tim23-1 inh 34, PfHsp90 yeast 2 14 and NALP3 yeast inh 42.
For CCC(=O)N=c1ccn(C2=Nc3ccccc3NC2=C(C#N)C#N)cc1 the results were NALP1 yeast inh -1, TIM10 inh -8, tim10-1 inh -11, tim23-1 inh 7, PfHsp90 yeast 2 -10 and NALP3 yeast inh 3.
For N=C1S/C(=C\c2cccc3ccccc23)C(=O)N1c1ccc(F)cc1 the results were NALP1 yeast inh 22, TIM10 inh 15, tim10-1 inh 29, tim23-1 inh 27, PfHsp90 yeast 2 -42 and NALP3 yeast inh 20.
For CN(C)c1ccc(NC(=O)CN2CCC(O)(c3ccccc3)CC2)cc1 the results were NALP1 yeast inh 29*, TIM10 inh -4, tim10-1 inh 3, tim23-1 inh 2, PfHsp90 yeast 2 17 and NALP3 yeast inh -4.
For O=Cc1cnc(N2CCN(c3ccccc3)CC2)s1 the results were NALP1 yeast inh 39*, TIM10 inh 2, tim10-1 inh 4, tim23-1 inh 10, PfHsp90 yeast 2 -15 and NALP3 yeast inh 15.
`Clc1ccc(C2CSc3c4ncnc-4ncn32)cc1` (stereo not given) gave NALP1 yeast inh 40*, TIM10 inh 7, tim10-1 inh 12, tim23-1 inh 1, PfHsp90 yeast 2 5 and NALP3 yeast inh 10.
